KDM5B inhibitor – Primary screen for KDM5B Histone Demethylases FDH-coupled qHTS; 2.6% of 220,000 active; Potency, µM (series often up to 57.7 µM), hits mostly inhibitors; Lysine-specific demethylase 5B (Homo sapiens), Q9UGL1; AID 1347165, 2019; KDM5B demethylase, FDH-coupled NADH fluorescence (FDH is formaldehyde dehydrogenase); further: potency means the concentration at half of the fitted maximal effect; 0% is about no effect; nearly all actives have a fitted effect of over 70% in size
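Inhibition is measured as reduced NADH fluorescence generation from FDH coupling to formaldehyde release. Truncated KDM5BΔAP at 200 nM final acts on H3K4me3 peptide (12.5 µM in substrate mix) in pH 7.5 HEPES buffer with Tween-20, 30 min, room temperature.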
IP6K1 inhibitor – Primary qHTS assay for small molecule inhibitors of Inositol hexaphosphate kinase 1 (IP6K1). IP6K1 kinase, ADP-Glo luminescence, 2 h; hits give low values. 0.81% of 140,000 active. activity change, % (series mostly up to about 58 µM). Inositol hexakisphosphate kinase 1 (Homo sapiens), Q92551; in the data active means activity change below about -25%; further: on the % scale 0 is the no-effect control and ±100 the full control effect
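ADP-Glo luminescence measures ADP made by human IP6K1 during a 2 h RT reaction with ATP/IP6 (mix at 1.3 mM/130 uM); top library doses 57.5 and 19.1 uM final.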
IP6K1 inh cnf – Confirmatory qHTS assay for small molecule inhibitors of Inositol hexaphosphate kinase 1 (IP6K1); shares compounds with IP6K1 inhibitor; recombinant IP6K1 kinase, ADP-Glo luminescence, 2 h; Potency, µM (top dose mostly 49 µM), for inactives: top-dose activity change, negative = inhibition, hits mostly inhibitors; 13% of 1,200 active; further: potency means the concentration at half of the fitted maximal effect; on the % scale 0 is the no-effect control and ±100 the full control effect; nearly all actives have a fitted effect of over 65% in size
Active calls of the source: *; ! = not confirmed by another sample. Compounds with a hit are over-represented: about 2.8% of the library has one in this group of screens. Unless noted, the call rests on the fitted dose curve; in most records, active means well fitted inhibition curve with a large enough effect; inconclusive means small, poorly fitted or top-dose-only effect; inactive means no such curve, though single readings can be large or run the other way.

Screening c1ccc(CSc2nc3ncccc3[nH]2)cc1 returned KDM5B inhibitor inactive and IP6K1 inhibitor 0.
For CN(c1cc(=O)c2ccnc(Nc3ccc(F)c(Cl)c3)c2o1)C1CCOCC1 the results were KDM5B inhibitor 28µM*, IP6K1 inhibitor -25* and IP6K1 inh cnf 20%.
For O=C(O)CCCC(=O)c1cccs1 the results were KDM5B inhibitor inactive.
For O=C(NCC1CCCO1)c1cccc2ccccc12 (stereo not drawn) the results were KDM5B inhibitor inactive.
For COc1ccc(-c2ccc(C(=O)N(C)C)c(Cl)c2)nn1 the results were IP6K1 inhibitor -46* and IP6K1 inh cnf inconclusive.
`NC(=O)c1cccc(-c2cc(Nc3ccc(OC(F)(F)F)cc3)ncn2)c1` gave IP6K1 inhibitor -25* and IP6K1 inh cnf inconclusive.
For COc1ccc(CN2C[C@H]3CN(Cc4cnn(C)c4)CCN3C2=O)cc1 the results were KDM5B inhibitor inconclusive, IP6K1 inhibitor -30* and IP6K1 inh cnf inconclusive.
`CN1Cc2cccn2CC1CNC(=O)Nc1ccccc1` (stereo not drawn) gave KDM5B inhibitor inactive and IP6K1 inhibitor 13.
Cc1cccc(-c2cccc(CN3CCC(NC(=O)c4ccc(Cl)nc4)CC3)c2)c1 was read as IP6K1 inhibitor -2.
`Cc1noc(C)c1-c1cc2cc(CO)oc2c(NCCOc2ccccc2)n1` gave KDM5B inhibitor inconclusive and IP6K1 inhibitor -13.
`CC(C)(C)CN[C@H]1C[C@@H](Cc2cc(COc3ccccc3)on2)C1(C)C` gave KDM5B inhibitor inactive and IP6K1 inhibitor 10.
COc1ccc(-n2c(=O)c3c4c(sc3n(Cc3ccc(C)cc3C)c2=O)CCC4)c(OC)c1 was read as KDM5B inhibitor inactive and IP6K1 inhibitor -16.
For CC(C)(C)Cn1c(N)nc2ccc(-c3[nH]c(C(C)(C)C)nc3-c3ccc(F)cc3)nc21 the results were IP6K1 inhibitor -25* and IP6K1 inh cnf 6%.
Screening O=C(N/N=C/c1cccc(OCCCOc2ccccc2Cl)c1)c1ccccc1 returned KDM5B inhibitor inactive.
`COc1ccccc1-c1ccc(C(=O)N2CCC(C(=O)NC3CCCC3)CC2)cc1` gave IP6K1 inhibitor 5.
For COc1cccc(C(=O)N2CC(=O)Nc3ccc(C)cc3C2c2ccc(F)cc2)c1OC (stereo not drawn) the results were KDM5B inhibitor inactive, IP6K1 inhibitor -25* and IP6K1 inh cnf -14%.
COc1ccc(-c2ccc(C(=O)NC(C)C)c(Cl)c2)nn1 was read as IP6K1 inhibitor -11.
Cc1ccc2c(c1)cc1c(=O)n(CC(=O)N3CCCCC3)nc(C)n12 was read as KDM5B inhibitor inconclusive, IP6K1 inhibitor -27* and IP6K1 inh cnf -19%.
Screening CCN(C(=O)C(NS(=O)(=O)c1cccc2nsnc12)c1ccccc1)c1ccccc1 (stereo not drawn) returned KDM5B inhibitor inactive, IP6K1 inhibitor -28* and IP6K1 inh cnf -12%.
`COc1ccc(Cl)cc1COc1ccc(C#N)cc1OC` gave KDM5B inhibitor inactive.
For CNCC(=O)N1CCCC(N2CCN(Cc3ccc4c(c3)OCO4)CC2)C1 (stereo not drawn) the results were KDM5B inhibitor inconclusive, IP6K1 inhibitor -37* and IP6K1 inh cnf -8%.
`CCn1c(C(=O)N(C2CC2)C2CC2)cc2c3c(ncn3C)c(Nc3cc(C)n(C)n3)nc21` gave IP6K1 inhibitor -7 and IP6K1 inh cnf -2%.
`COc1ccc(-c2cc3nc4c(c(=O)n3[nH]2)CN(C(=O)CC(C)C)CC4)cc1` gave KDM5B inhibitor inconclusive and IP6K1 inhibitor 2.
O=C(CC1C(=O)OCCN1Cc1ccccc1)Nc1cccc(C(F)(F)F)c1 (stereo not drawn) was read as KDM5B inhibitor inactive and IP6K1 inhibitor 3.
`CCOC(=O)C1CCCN(C(=O)c2ccc3c(c2)sc2nc(-c4cccc(OC)c4)cn23)C1` (stereo not drawn) gave KDM5B inhibitor inconclusive, IP6K1 inhibitor -31* and IP6K1 inh cnf 3%.
`CCC(=O)N1CCc2cc(Br)cc(S(=O)(=O)N(CC)Cc3ccccc3)c21` gave KDM5B inhibitor inactive, IP6K1 inhibitor -27* and IP6K1 inh cnf 38%.
Screening COc1ncccc1-c1nccc2c(=O)cc(N(C)c3ccccc3)oc12 returned KDM5B inhibitor inactive and IP6K1 inhibitor -9.
Screening CCN(CC)C(=S)SSC(=S)N(CC)CC returned IP6K1 inhibitor -56*! and IP6K1 inh cnf 8.9µM*.
For NC(=O)C1CCN(C(=O)c2cc(-c3ccccc3)nc3ccccc23)CC1 the results were KDM5B inhibitor inactive.

Screening data deposited in PubChem by National Center for Advancing Translational Sciences (NCATS).
